TbREL1 primary: TbREL1 inhibition, primary screen. P86926. TbREL1 RNA ligation, FRET fluorescence. inhibition, % at 9.66 µM. 89,000 tested, 0.49% active;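 active = inhibition above the mean inhibition across all screened compounds plus 3 SD, cut at about 11% in these data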;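 note: 0% = plate median of test wells and 100% = NSC42067 control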
Target sequence (P86926 whole entry, looked up): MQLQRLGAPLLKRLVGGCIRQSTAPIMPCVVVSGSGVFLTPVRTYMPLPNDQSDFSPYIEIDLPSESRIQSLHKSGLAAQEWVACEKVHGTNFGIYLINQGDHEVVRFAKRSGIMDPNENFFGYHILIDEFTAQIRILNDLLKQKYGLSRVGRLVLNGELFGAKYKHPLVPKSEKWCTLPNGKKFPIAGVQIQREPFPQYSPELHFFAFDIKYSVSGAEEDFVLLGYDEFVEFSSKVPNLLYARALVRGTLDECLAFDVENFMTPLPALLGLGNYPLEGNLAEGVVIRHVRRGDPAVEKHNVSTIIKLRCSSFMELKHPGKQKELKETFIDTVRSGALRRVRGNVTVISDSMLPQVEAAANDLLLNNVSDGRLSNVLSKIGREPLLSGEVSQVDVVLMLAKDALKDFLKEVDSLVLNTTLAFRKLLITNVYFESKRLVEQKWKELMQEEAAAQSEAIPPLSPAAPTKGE
TbREL1 confirm: TbREL1 inhibition, confirmation; shares compounds with TbREL1 primary; TbREL1 RNA ligation, FRET fluorescence; inhibition, % at 9.66 µM; 390 tested, 37% active; AID 1117282;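 active = mean inhibition across replicates above a set limit taken from the earlier primary screen, cut at about 11% in these data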;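 note: 0% = REL1 with substrate and DMSO and 100% = REL1 plus control inhibitor NSC42067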
An asterisk follows results filed as active. The full list was thinned out, with hits kept by preference.

SMILES	TbREL1 primary	others
N#CCCn1cc(C(=O)Nc2ccc([N+](=O)[O-])cc2)c(-c2ccccc2)n1	-2.1
Cc1ccccc1-c1ccc2c(c1)CNCc1cnnn1-2	-1.5
O=C(NC1CC1)c1cn(Cc2ccccc2)nc1-c1ccccc1	-0.6
COc1ccc2c3c([nH]c2c1)[C@H](C=C(C)C)N1C(=O)[C@@H]2CCCN2C(=O)[C@@H]1C3	-5.4
CCCCn1c(N)c(C(=O)OCCOC)c2nc3ccccc3nc21	3.8
CCCCn1c(NC(=O)c2ccco2)c(C(=O)OCC)c2nc3ccccc3nc21	34.1*	TbREL1 confirm=45.0*
CN1C(=O)[C@@]23C[C@]4(c5c[nH]c6ccccc56)c5ccccc5N(S(=O)(=O)c5ccccc5)[C@@H]4N2C(=O)[C@@H]1SS3	5.2
CC[C@H](C)[C@@H]1OC(=O)[C@H](C(C)C)N(C)C(=O)[C@H](C(C)C)NC(=O)[C@@H](C)[C@@H](CCCC#CBr)OC(=O)[C@H](C(C)C)N(C)C(=O)C2CCCN2C1=O (stereo not given in full)	-1.7
CO[C@H]([C@H](C)/C=C/N(C)C=O)[C@@H](C)C(=O)CC[C@H](C)[C@H](O)[C@H](C)[C@H]1OC(=O)/C=C/C(C)=C/[C@H](O)[C@H](OC)C[C@@H]2C=CC[C@@H](C[C@H](OC)[C@@H](CO)[C@@H](OC)C[C@@H](OC)[C@@H]1C)O2	-6.5
O=C(NC(Cc1ccccc1)P(=O)(O)Oc1ccccc1)OCc1ccccc1 (stereo not given)	-3.1
CCCCOCCCn1c(N)c(C(=O)OCCOC)c2nc3ccccc3nc21	0.2
Cc1ccccc1CN1Cc2cnnn2-c2ccccc2C1C#N (stereo not given)	11.3*	TbREL1 confirm=4.4
N#CCCn1cc(C(=O)Nc2ccc(F)cc2)c(-c2ccc([N+](=O)[O-])cc2)n1	11.3*	TbREL1 confirm=4.0
CCOC(=O)CC1c2ccccc2-n2nncc2CN1C (stereo not given)	5.4
O=C(CNC(=O)OCc1ccccc1)NC(Cc1ccccc1)P(=O)(Oc1ccccc1)Oc1ccccc1 (stereo not given)	-0.3

Screening results: PubChem, The Scripps Research Institute Molecular Screening Center
